Inconclusive results are not listed. The source made the active and inactive calls. The call rests on the fitted dose curve; in most records, active means well fitted curve in the direction sought with a large enough effect; inconclusive means small, poorly fitted or top-dose-only effect, or another doubt; inactive means no such curve, though single readings can be large or run the other way. Peptide text beside a SMILES is read from it. * marks the point of attachment. Octanoyl = CCCCCCCC(=O)*
Test: HPAF-II 18hr Apoptosis Induction qHTS against the NCATS CANVASS Library (AID 1347360); further: 0% is about no effect
Conditions: HPAF-II caspase-3/7 luminescence; series mostly up to 46.1 µM; caspase activation: at the top concentration
Text: Natural products and their derivatives continue to be wellsprings of nascent therapeutic potential. However, many laboratories have limited resources for biological evaluation, leaving their previously isolated or synthesized compounds largely or completely untested. To address this issue, the Canvass library of natural products was assembled (https://tripod.nih.gov/canvass), in collaboration with academic and industry researchers, for quantitative high-throughput screening (qHTS) across a diverse set of cell-based and biochemical assays. The pure (>85% purity by liquid chromatography/mass spectrometry [LC/MS]) Canvass library of 346 natural products were submitted by 45 academic laboratories and companies around the world. We collected pure natural products to circumvent deconvolution and structure elucidation due to time and resource limitations. The library was formatted into 1536-well plates and evaluated in 50 qHTS (in an 11-pnt concentration series) bioassays with broad scope of disease-relevant mechanisms. The resulting data set from 50 different assays was then systematically analyzed to identify overall trends and specific natural products with interesting biological activities. Reported herein are the results of each individual qHTS and their corresponding assay protocol. The Caspase-Glo (R) (Promega) is a homogeneous, luminescent assay that measures caspase activity. The detection substrate contains tetrapeptide sequence DEVD in an "add-mix-measure" format. The reagent generates a luminescent signal produced by a thermostable luciferase. The luminescence is proportional to the amount of caspase activity in the assay reaction. National Center for Advancing Translational Sciences (NCATS), Rockville, MD National Institute of Health (NIH), Bethesda, Maryland
Cancer Cell Apoptosis Assay 1. In a 1536 well, white solid bottom tissue culture plates (Corning 7494), HPAF-II cancer cells in DMEM + 10% FBS + 1% P/S media were dispensed in each well at a final concentration of 500 cells / well (5uL volume) using the Multidrop Combi (Thermo Fisher Scientific) dispenser. 2. Compounds were pin transferred (~23nL volume) via Wako Pin-tool (Wako Automation, Richmond VA) equipped with a 1536 pin head. The assay plates were treated with compounds in a concentration series with a final concentration range of 0.17nM to 103uM. 3. Doxorubicin was used as a control in a 16pnt titration (1mM; 1:2 dilution; 16-points; n = 2; column 3, rows 1 - 32) and was pin transferred via Wako Pin-tool equipped with a 1536 pin head. The final concentration range of doxorubicin is 0.1nM - 4uM. 4. The assay plates were incubated for 18 hours at 37 degrees C/5% CO2/95% Rh. 5. 3uL Caspase-Glo 3/7 (R) (Promega) detection reagent was then added to the assay plates (columns 2 - 48, rows 1 - 32) and incubated at room temperature, covered from light, for 15 min. 6. Luminescence signal was acquired via the ViewLux plate reader (PerkinElmer) using a clear filter, 20 second exposure and 2x binning settings.

Compound	caspase activation	Potency
COc1cc(/C=C/C(=O)O)ccc1O	-0.426% (inactive)	
CC1C(=O)C23CCC1C[C@@]21O[C@H]2C(C)(C)C=CC(=O)[C@@]23COC1=O (stereo not given in full)	3.63% (inactive)	
COc1ccc2oc3c(OC)c(OC)c(OC)c(OC)c3c(=O)c2c1	4.09% [at 9.19 µM] (inactive)	
C=CC(C)(C)C(=O)[C@@H](C)[C@@H]1CC[C@](C)(C=C)O1	1.23% (inactive)	
CC1(C)CCC[C@]2(C)[C@@H]1CC[C@@]13C[C@@H](CC[C@H]12)C(C)(O)C3 (stereo not given in full)	-0.74% (inactive)	
C[C@@H]1O[C@@H](Oc2c(-c3ccc(O)cc3)oc3cc(O)cc(O)c3c2=O)[C@H](O)[C@H](O)[C@H]1O	-2.33% (inactive)	
CC1=CC2=C[C@H](C)C[C@@]23OC(=C(C)C3=O)CC(C)(C)/C=C/C1=O	-6.34% (inactive)	
C[C@@]12CCC[C@@](C)(C(=O)O)[C@H]1CC[C@]13C[C@H]4C[C@H](O[C@@]4(C)C1)[C@H]32	0.581% (inactive)	
CN1CC[C@]2(c3cccc4c3N[C@@H]3N(C)CC[C@]43[C@@]34CCN(C)[C@@H]3Nc3c([C@]56CCN(C)[C@H]5Nc5ccccc56)cccc34)c3ccccc3N[C@H]12	11.9% (inactive)	
CCCCCCCCCCCCCCCC(=O)OC/C=C(\C)CCCC(C)CC(C)C(C)C (stereo not given)	3.41% (inactive)	
Oc1ccc(/C=C2/c3cc(O)cc(O)c3C(c3ccc(O)cc3)[C@H]2c2cc(O)cc(O)c2)cc1 (stereo not given in full)	3.45% (inactive)	
CO[C@@H]1[C@H](O)[C@@H](C)O[C@@H](OC[C@H]2/C=C/C=C/C(=O)C(C)C[C@H](C)C(O[C@@H]3O[C@H](C)CC4(OC(=O)O[C@@H]4C)C3O)[C@@H](C)/C=C/C(=O)OC2C)[C@@H]1OC (stereo not given in full)	-1.15% (inactive)	
CC(=O)O[C@H]1CC[C@@]2(C)C(CC[C@]3(C)C2CC=C2C4CC(C)(C)CC[C@]4(C)CC[C@]23C)C1(C)C (stereo not given in full)	-2.69% (inactive)	
C=C1C(=O)O[C@H]2C[C@H](C)[C@@H]3CC(=O)C(C)=C3[C@H](O)[C@H]12	6.12% (inactive)	
C[C@@H](O)[C@H]1OC(=O)C=C2[C@]3(C)[C@H]4[C@H](OC(=O)[C@@]4(C)[C@@H](O)[C@H]4O[C@H]43)[C@H]3O[C@@]231	9.51% (inactive)	
C/C(=C\[C@H](C)C(=O)CCCC1CC(=O)NC(=O)C1)C(O)[C@@H](C)[C@H](O)C/C=C/CC/C=C/C(=O)O (stereo not given in full)	-1.79% (inactive)	
CO[C@@H]1C[C@@H](C[C@H]2CC[C@H](C)[C@H]([C@@H](C)C(=O)O)O2)O[C@]2(O[C@](C)([C@H]3CC[C@@](C)([C@@H]4O[C@@H]([C@H]5O[C@](C)(O)[C@H](C)C[C@@H]5C)C[C@@H]4C)O3)C[C@H]2C)[C@@H]1C	5.71% (inactive)	
C=C1C[C@@]23C=CC(=O)[C@@](C)(CCC(=O)Nc4c(O)ccc(C(=O)O)c4O)C2C[C@@H]1C(O)C3 (stereo not given in full)	1.67% (inactive)	
CN1CCc2cc3c(c4c2[C@H]1[C@@H](O)c1ccccc1-4)OCO3	-3.37% (inactive)	
CC1(C)[C@H](Br)CC[C@]23C[C@]4(C)C(=O)CC12C[C@H]34	-1.7% (inactive)	

Compound	caspase activation	Potency
C=C1[C@H]2CC[C@@]3(C=CC(=O)[C@@](C)(CCC(=O)Nc4c(O)ccc(C(=O)O)c4O)C3C2)[C@H]1O (stereo not given in full)	0.917% (inactive)	
CC(=O)[C@@H]1[C@@H](O)C[C@H]2[C@]3(C)CC[C@H]4C(C)(C)CCC[C@]4(CO)[C@H]3C[C@H]3OC(=O)[C@@H]1[C@@]32C	-2.78% (inactive)	
O=C1C[C@@H](c2ccc(O)c(-c3c(O)cc(O)c4c3O[C@H](c3ccc(O)cc3)CC4=O)c2)Oc2cc(O)cc(O)c21	-2.34% [at 27.5 µM] (inactive)	
C/C1=C\CC(=O)/C=C/C=C\c2csc(n2)[C@@H](C)NC(=O)C[C@@](S)([C@@H](C)C(=O)O)CC1	1.68% (inactive)	
CCCCCCC[C@@H](C/C=C/CCC(=O)NCCc1c[nH]c2ccccc12)OC	-2.41% (inactive)	
CS/C=C/C(N)=O	-2.03% (inactive)	
O=C1c2c(O)cc(O)cc2O[C@@H](c2ccc(O)cc2)[C@@H]1c1c(O)cc(O)c2c(=O)cc(-c3ccc(O)c(O)c3)oc12	-3% (inactive)	
CC12C[C@]3(O)O[C@@H](O1)[C@]1(COC(=O)c4ccccc4)[C@@H]3CC21OC1OC(CO)C(O)C(O)C1O (stereo not given in full)	2.37% (inactive)	
O=Cc1ccc2n1C[C@@]1(C[C@H](O)[C@@H](CO)O1)OC2	3.56% (inactive)	
C=C(C)[C@@H]1CC[C@]2(C)CC[C@]3(C)[C@H](CC[C@@H]4[C@@]5(C)CC[C@H](O)C(C)(C)[C@@H]5CC[C@]43C)[C@@H]12		inactive
C/C=C/c1cc(OC)c2c(c1)[C@@H](C)[C@H](c1ccc(O)c(OC)c1)O2	2.27% (inactive)	
CC(C)(Br)[C@@H](Cl)C[C@H](Br)[C@](C)(Cl)/C=C/Br	2.15% (inactive)	
C[C@@]12CCC[C@@](C)(C(=O)O)[C@H]1C[C@@H](O)[C@]13C[C@H]4C[C@H](O[C@@]4(C)C1)[C@@H]23	2.56% (inactive)	
O=C(OC1Cc2c(O)cc(O)cc2OC1c1cc(O)c(O)c(O)c1)c1cc(O)c(O)c(O)c1 (stereo not given)	4.32% (inactive)	
CCCCCCCC(=O)N[C@@H](CC(C)C)C(=O)N[C@H](C=O)CCC(=O)O (Octanoyl-Leu-Glu-aldehyde)	-2.2% (inactive)	
O=Cc1ccc2n1C[C@@]1(OC2)O[C@H](CO)[C@@H](O)[C@@H]1O	-1.22% (inactive)	
Oc1ccc([C@H]2Oc3ccc(/C=C/c4cc(O)cc(O)c4)cc3C2c2cc(O)cc(O)c2)cc1 (stereo not given in full)	3.77% (inactive)	
C[C@@H]1C(=O)[C@]23CC[C@H]1C[C@]21O[C@H]2C(C)(C)C=CC(=O)[C@]23COC1=O	-0.873% (inactive)	
C/C=C/C=C/C1(O)C2C=C3C(=O)CC45C(=O)C(O)=C(C)C(=O)C4C1C1(C(=O)C(O)=C(C)C(=O)C351)C2C (stereo not given)	1.96% (inactive)	
CO[C@H]1/C=C/CC[C@@H](S[C@@H]2O[C@H](CO)[C@@H](O)[C@H](O)[C@H]2O)CC(=O)O[C@@H](/C(C)=C/[C@H](C)C(=O)CCCC2CC(=O)NC(=O)C2)[C@@H](C)[C@@H]1O	9.54% (inactive)	
